Results taken from PubChem BioAssay (Tox21).
Records with an inconclusive call do not appear. Activity calls are given as the source filed them. The call rests on the fitted dose curve; in most records, active means well fitted cell-killing curve with a large enough effect in the repeat runs; inconclusive means weak or mixed curves, or effect the other way; inactive means flat fitted curve, though single readings scatter.

Experiment: qHTS assay to identify small molecule agonists of the TGF-beta/Smad signaling pathway - cell viability counter screen (AID 1346829); further: top concentration of the series differs between compounds; nearly all actives have a fitted effect of over 45% in size
Conditions: SBE-bla HEK293T viability, CellTiter-Glo luminescence, 5 h; series mostly up to 76.8 µM; activity change, negative = cytotoxicity: at the top concentration
Source text: National Center for Advancing Translational Sciences [NCATS]
NIH Chemical Genomics Center [NCGC]
U.S. Environmental Protection Agency [EPA]
National Institutes of Environmental Health Sciences [NIEHS]
National Toxicology Program [NTP]
U.S. Food and Drug Administration [FDA]
Transforming growth factor beta (TGF-beta) superfamily consists of a large number of structurally related dimeric proteins that act as hormones or local mediators in regulating a wide range of biological functions. This superfamily includes TGF-betas themselves, the bone morphogenetic proteins (BMPs) and the activins. These ligands induce oligomerization of serine/threonine receptor kinases and phosphorylate the cytoplasmic signaling molecules of Smad protein family. CellSensor SBE-bla HEK 293T cell line (Life Technologies, Carlsbad, CA), responsive to TGF-beta was used to screen Tox21 10K compound library for identification of agonists/antagonists of the Smad signaling pathway. This cell line contains a beta-lactamase reporter gene under control of the Smad binding element (SBE) stably integrated into HEK 293T cells. Also cytotoxicity of the compounds was tested in parallel by measuring the cell viability using CellTiter-Glo assay system in the same wells.
Tox21 Assay Protocol Summary:
SBE-bla HEK 293T cells were dispensed at 4,000/well in 6 uL of assay medium into black wall/clear-bottom 1536-well plates using a Multidrop Combi (ThermoFisher Scientific, Waltham, MA) dispenser. After the assay plates were incubated at 37 C and 5% CO2 for an overnight, 23 nL of compounds dissolved in DMSO, positive controls or DMSO only was transferred to the assay plate by a Pintool station (Kalypsys, San Diego, CA). The assay plates were incubated at 37 C and 5% CO2 for 5 hr. One uL of LiveBLAzer B/G FRET substrate (Life Technologies) was added using a Flying Reagent Dispenser (FRD, Aurora Discovery, San Diego, CA) and the plates were incubated at room temperature for 2 hr. Fluorescence intensity (405 nm excitation, 460 nm and 530 nm emissions) was measured using an Envision plate reader (PerkinElmer, Shelton, CT). For cytotoxicity read, 4 uL of CellTiter-Glo reagent (Promega Corporation, Madison, WI) was added to each well of the assay plates using FRD. After 30min incubation at room temperature, the luminescence intensity was measured using ViewLux plate reader (PerkinElmer).
On the % scale 0 is the no-effect control and ±100 the full control effect.

SMILES	activity change, negative = cytotoxicity	outcome
CCc1ccc(O)c(OC)c1	1.7% (inactive)	–
OCCOc1ccc(OCCO)cc1	-0.374% (inactive)	–
CC(C)=CCCC(C)CC(=O)O (stereo not given)	2.98% (inactive)	–
CC(C)NCCCC1(C(N)=O)c2ccccc2-c2ccccc21	2.32% [at 35.3 µM] (inactive)	–
C=CCS(=O)(=O)O	7.02% (inactive)	–
O=C(O)CCCc1ccccc1	-16% [at 35.3 µM] (inactive)	–
CCOc1ccc(C(=O)OCCN(CC)CC)cc1	-12.3% [at 35.3 µM] (inactive)	–
Cc1nc2c([nH]1)c(=O)n(C)c(=O)n2Cc1ccco1	7.3% [at 35.3 µM] (inactive)	–
C[N+](C)(C)CCCCCC[N+](C)(C)C	–	inactive
CCCCCCCCCCCCCCCCC	0.14% (inactive)	–
CCC(C)C1CCCCC1=O (stereo not given)	-0.233% (inactive)	–
CN(C)CCCNCCCN(C)C	0.0195% (inactive)	–
Cc1c(NC(C)C)c(=O)n(-c2ccccc2)n1C	-11.9% [at 35.3 µM] (inactive)	–
C1CN(CCOCCN2CCOCC2)CCO1	0.427% (inactive)	–
CC(C(=O)O)c1ccc(CC2CCCC2=O)cc1 (stereo not given)	-19.5% [at 35.3 µM] (inactive)	–
CC(C)(O)C#CC(C)(C)O	-4.95% (inactive)	–
CCn1ccnc1CC1COc2ccccc2O1 (stereo not given)	-10.6% [at 35.3 µM] (inactive)	–
CCCc1cc(C(N)=S)ccn1	3.09% [at 35.3 µM] (inactive)	–
CC(=O)OCC(CCn1cnc2cnc(N)nc21)COC(C)=O	10.5% [at 35.3 µM] (inactive)	–
C[C@@H]1CCN(C(=O)[C@H](CCCN=C(N)N)NS(=O)(=O)c2cccc3c2NC[C@H](C)C3)[C@@H](C(=O)O)C1	-1.7% [at 35.3 µM] (inactive)	–

SMILES	activity change, negative = cytotoxicity	outcome
CCOC(=O)c1ccc(C)cc1	-9.68% (inactive)	–
Nc1nc2c(ncn2COC(CO)CO)c(=O)[nH]1	1.61% [at 35.3 µM] (inactive)	–
CCn1nc(C(=O)O)c(=O)c2cc3c(cc21)OCO3	-7.71% [at 35.3 µM] (inactive)	–
CN1C(=O)N(C)C(O)C1O (stereo not given)	-5.06% (inactive)	–
CCO[Si](CCC1CCC2OC2C1)(OCC)OCC (stereo not given)	9.64% (inactive)	–
CCN(CC)CCNC(=O)c1cc(S(C)(=O)=O)ccc1OC	-0.734% [at 35.3 µM] (inactive)	–
O=c1cc(-c2ccccc2)oc2ccccc12	–	inactive
CC(=O)OCC(=O)[C@@]1(O)CC[C@H]2[C@@H]3CCC4=CC(=O)CC[C@]4(C)[C@H]3C(=O)C[C@@]21C	-12% [at 35.3 µM] (inactive)	–
CC1=CC(C)C(C=O)CC1 (stereo not given)	-18.8% (inactive)	–
Cc1cccn2c(=O)c(-c3nnn[nH]3)cnc12	2.08% [at 15.8 µM] (inactive)	–
CC(=O)OCC(=O)[C@@]1(O)CCC2C3CCC4=CC(=O)CC[C@]4(C)C3[C@@H](O)C[C@@]21C (stereo not given in full)	8.1% [at 35.3 µM] (inactive)	–
COC(=O)c1cc(C(=O)OC)cc(S(=O)(=O)O)c1	4.26% (inactive)	–
CCCN(CCC)CCc1cccc2c1CC(=O)N2	-6.47% [at 35.3 µM] (inactive)	–
O=C(O)CNC(=O)c1ccc([N+](=O)[O-])cc1	-11.9% (inactive)	–
O=C1CC2CC1C1CCCC21 (stereo not given)	0.68% (inactive)	–
CN1N=C(C(N)=O)CCC1=O	0.447% [at 35.3 µM] (inactive)	–
C=C(C)CS(=O)(=O)O	-2.67% (inactive)	–
COC(C)(C)CCCC(C)CC=O (stereo not given)	11.3% (inactive)	–
CCOC(=O)[C@H](CCc1ccccc1)N[C@@H](C)C(=O)N1[C@H](C(=O)O)C[C@@H]2CCC[C@@H]21	-0.426% [at 35.3 µM] (inactive)	–
CCCCOCCOCCOCc1cc2c(cc1CCC)OCO2	–	inactive
